# Columns and labels:
# [1] = biological target: 5'-AMP-activated protein kinase catalytic subunit alpha-2 (Homo sapiens) (UniProt P54646); conditions: at 1 µM
# [2] = biological target: T1, NUAK family SNF1-like kinase 1 (Homo sapiens) (UniProt O60285); conditions: at 0.1 µM
# T1 sequence (whole entry): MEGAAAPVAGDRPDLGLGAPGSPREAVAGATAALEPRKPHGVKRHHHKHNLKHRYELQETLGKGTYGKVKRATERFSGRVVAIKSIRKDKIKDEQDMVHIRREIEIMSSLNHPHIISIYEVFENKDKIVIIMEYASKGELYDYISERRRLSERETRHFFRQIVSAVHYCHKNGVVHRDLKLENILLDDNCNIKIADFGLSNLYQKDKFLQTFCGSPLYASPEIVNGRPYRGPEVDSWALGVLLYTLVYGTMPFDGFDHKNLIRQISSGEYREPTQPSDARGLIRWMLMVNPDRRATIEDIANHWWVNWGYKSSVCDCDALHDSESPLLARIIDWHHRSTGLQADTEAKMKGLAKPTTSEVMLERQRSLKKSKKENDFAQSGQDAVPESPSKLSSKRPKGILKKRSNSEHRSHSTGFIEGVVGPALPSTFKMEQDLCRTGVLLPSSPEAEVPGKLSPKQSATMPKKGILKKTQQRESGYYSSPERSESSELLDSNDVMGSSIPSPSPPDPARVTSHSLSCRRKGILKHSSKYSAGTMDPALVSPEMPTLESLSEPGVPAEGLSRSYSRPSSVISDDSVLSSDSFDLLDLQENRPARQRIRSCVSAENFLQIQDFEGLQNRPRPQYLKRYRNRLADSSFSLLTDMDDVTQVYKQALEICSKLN
# [3] = biological target: T1, NUAK family SNF1-like kinase 1 (Homo sapiens); conditions: at 1 µM
# [4] = biological target: T2, Serine/threonine-protein kinase BRSK1 (Homo sapiens) (UniProt Q8TDC3); conditions: at 0.1 µM
# T2 sequence (whole entry): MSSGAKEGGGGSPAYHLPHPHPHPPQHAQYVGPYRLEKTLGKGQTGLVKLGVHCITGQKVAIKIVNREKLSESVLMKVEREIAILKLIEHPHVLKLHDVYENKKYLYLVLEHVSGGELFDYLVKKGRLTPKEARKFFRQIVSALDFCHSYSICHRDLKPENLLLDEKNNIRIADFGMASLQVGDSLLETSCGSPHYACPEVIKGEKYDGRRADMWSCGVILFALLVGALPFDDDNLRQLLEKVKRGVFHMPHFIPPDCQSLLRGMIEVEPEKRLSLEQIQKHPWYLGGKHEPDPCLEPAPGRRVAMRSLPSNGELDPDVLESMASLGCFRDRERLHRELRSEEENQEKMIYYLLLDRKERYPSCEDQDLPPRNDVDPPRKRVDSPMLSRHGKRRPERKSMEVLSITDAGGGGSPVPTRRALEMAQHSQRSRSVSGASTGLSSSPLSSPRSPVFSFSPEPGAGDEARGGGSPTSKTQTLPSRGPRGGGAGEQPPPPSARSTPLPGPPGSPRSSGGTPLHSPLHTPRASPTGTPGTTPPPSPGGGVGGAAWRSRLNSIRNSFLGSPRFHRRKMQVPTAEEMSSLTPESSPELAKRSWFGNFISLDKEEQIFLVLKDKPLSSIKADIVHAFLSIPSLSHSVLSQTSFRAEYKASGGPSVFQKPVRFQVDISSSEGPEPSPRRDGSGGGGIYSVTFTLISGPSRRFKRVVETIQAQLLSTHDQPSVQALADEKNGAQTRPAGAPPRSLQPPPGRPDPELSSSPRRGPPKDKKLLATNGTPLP
# [5] = biological target: T2, Serine/threonine-protein kinase BRSK1 (Homo sapiens); conditions: at 1 µM
# [6] = biological target: T3, Serine/threonine-protein kinase BRSK2 (Homo sapiens) (UniProt Q8IWQ3); conditions: at 0.1 µM
# T3 sequence (whole entry): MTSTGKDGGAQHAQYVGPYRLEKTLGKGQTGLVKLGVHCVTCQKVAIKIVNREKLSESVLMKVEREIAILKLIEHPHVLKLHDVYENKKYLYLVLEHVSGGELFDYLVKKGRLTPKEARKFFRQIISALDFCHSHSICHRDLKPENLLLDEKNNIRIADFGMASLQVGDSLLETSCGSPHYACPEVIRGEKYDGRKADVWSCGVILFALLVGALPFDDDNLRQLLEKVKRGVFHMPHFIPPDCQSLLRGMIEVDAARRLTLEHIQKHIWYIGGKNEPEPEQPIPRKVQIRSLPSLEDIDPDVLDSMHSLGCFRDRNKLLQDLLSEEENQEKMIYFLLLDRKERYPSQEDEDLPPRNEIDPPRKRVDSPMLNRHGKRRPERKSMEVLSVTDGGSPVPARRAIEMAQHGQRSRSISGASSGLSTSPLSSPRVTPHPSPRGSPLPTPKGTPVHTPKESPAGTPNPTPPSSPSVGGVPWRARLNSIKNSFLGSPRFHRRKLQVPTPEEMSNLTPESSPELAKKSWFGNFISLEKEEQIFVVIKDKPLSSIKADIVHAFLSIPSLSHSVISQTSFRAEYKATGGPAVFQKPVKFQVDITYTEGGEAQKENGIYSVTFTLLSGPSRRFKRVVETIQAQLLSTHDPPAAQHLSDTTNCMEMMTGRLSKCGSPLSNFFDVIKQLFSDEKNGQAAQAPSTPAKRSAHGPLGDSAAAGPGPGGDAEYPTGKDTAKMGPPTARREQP
# [7] = biological target: T3, Serine/threonine-protein kinase BRSK2 (Homo sapiens); conditions: at 1 µM
# [8] = biological target: Calcium/calmodulin-dependent protein kinase type 1D (Homo sapiens) (UniProt Q8IU85); conditions: at 0.1 µM
# Chain of Calcium/calmodulin-dependent protein kinase type 1D (Homo sapiens) (Q8IU85 whole entry, looked up): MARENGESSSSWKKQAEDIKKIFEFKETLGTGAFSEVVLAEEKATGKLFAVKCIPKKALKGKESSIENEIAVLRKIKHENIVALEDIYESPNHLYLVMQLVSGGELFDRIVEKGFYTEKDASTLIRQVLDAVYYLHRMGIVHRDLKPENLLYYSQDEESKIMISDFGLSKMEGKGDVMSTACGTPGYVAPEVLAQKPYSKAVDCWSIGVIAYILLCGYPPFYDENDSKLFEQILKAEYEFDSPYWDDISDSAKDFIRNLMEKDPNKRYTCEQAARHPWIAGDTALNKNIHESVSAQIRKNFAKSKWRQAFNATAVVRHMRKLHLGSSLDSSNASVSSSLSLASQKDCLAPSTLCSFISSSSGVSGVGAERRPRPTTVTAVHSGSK
# [9] = biological target: Calcium/calmodulin-dependent protein kinase type 1D (Homo sapiens) (UniProt Q8IU85); conditions: at 1 µM
# [10] = biological target: Calcium/calmodulin-dependent protein kinase type II subunit alpha (Homo sapiens) (UniProt Q9UQM7); conditions: at 0.1 µM
# Chain of Calcium/calmodulin-dependent protein kinase type II subunit alpha (Homo sapiens) (Q9UQM7 whole entry): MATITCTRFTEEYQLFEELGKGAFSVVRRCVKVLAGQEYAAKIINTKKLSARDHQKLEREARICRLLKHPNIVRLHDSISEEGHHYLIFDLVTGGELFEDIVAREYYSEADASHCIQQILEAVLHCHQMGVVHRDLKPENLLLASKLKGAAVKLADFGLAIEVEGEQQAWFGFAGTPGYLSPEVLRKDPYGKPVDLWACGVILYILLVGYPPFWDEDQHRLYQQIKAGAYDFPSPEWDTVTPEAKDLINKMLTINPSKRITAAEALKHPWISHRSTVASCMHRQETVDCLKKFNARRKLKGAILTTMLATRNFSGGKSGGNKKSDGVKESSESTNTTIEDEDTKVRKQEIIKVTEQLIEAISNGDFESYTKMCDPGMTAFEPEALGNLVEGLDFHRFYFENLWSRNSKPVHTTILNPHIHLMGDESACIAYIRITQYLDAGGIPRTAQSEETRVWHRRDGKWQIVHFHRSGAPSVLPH
# [11] = biological target: Calcium/calmodulin-dependent protein kinase type II subunit alpha (Homo sapiens) (UniProt Q9UQM7); conditions: at 1 µM
# [12] = biological target: Calcium/calmodulin-dependent protein kinase type II subunit delta (Homo sapiens) (UniProt Q13557); conditions: at 0.1 µM
# Chain of Calcium/calmodulin-dependent protein kinase type II subunit delta (Homo sapiens) (Q13557 whole entry): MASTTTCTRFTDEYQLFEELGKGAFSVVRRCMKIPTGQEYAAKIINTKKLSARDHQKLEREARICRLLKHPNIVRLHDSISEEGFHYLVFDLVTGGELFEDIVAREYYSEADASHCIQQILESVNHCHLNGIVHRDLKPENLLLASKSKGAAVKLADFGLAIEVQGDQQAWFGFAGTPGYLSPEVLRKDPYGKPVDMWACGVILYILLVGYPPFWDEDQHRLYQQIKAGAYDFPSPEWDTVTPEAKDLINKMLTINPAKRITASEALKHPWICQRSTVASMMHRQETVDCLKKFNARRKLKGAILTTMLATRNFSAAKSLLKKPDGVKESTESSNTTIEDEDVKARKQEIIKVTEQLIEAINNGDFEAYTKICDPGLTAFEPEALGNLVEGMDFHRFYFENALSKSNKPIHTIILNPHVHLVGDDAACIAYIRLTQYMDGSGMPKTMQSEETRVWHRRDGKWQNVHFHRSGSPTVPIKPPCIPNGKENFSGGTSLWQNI
# [13] = biological target: Calcium/calmodulin-dependent protein kinase type II subunit delta (Homo sapiens) (UniProt Q13557); conditions: at 1 µM
# [14] = biological target: T4, Calcium/calmodulin-dependent protein kinase type IV (Homo sapiens) (UniProt Q16566); conditions: at 0.1 µM
# T4 sequence (whole entry): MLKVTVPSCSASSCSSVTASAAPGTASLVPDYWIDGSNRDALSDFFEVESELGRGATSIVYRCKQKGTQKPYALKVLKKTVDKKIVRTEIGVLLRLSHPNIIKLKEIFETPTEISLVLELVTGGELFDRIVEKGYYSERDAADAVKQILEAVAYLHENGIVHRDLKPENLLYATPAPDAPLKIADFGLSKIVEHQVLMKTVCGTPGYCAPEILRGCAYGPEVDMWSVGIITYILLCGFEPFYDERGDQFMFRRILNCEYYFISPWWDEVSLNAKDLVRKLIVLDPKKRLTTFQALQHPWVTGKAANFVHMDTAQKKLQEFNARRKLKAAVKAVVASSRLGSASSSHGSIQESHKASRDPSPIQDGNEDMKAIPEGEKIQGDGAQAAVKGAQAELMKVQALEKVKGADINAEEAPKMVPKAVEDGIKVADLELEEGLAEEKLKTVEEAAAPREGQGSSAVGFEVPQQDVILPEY
# [15] = biological target: T4, Calcium/calmodulin-dependent protein kinase type IV (Homo sapiens); conditions: at 1 µM
# [16] = biological target: T5, Serine/threonine-protein kinase Chk1 (Homo sapiens) (UniProt O14757); conditions: at 0.1 µM
# T5 sequence (whole entry): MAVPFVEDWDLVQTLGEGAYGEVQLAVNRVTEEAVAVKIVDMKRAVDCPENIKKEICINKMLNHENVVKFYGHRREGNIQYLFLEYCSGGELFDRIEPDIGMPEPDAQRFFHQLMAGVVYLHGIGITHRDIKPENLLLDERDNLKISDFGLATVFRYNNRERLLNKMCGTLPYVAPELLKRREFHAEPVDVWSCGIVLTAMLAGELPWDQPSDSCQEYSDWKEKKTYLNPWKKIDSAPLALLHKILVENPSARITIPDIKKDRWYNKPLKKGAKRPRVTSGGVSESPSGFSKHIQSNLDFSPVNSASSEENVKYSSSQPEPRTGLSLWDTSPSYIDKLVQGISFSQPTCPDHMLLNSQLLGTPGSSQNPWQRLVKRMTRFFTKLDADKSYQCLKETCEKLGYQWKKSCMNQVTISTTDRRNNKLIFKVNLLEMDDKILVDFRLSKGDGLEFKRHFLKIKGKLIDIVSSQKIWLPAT
# [17] = biological target: T5, Serine/threonine-protein kinase Chk1 (Homo sapiens); conditions: at 1 µM
# [18] = biological target: Serine/threonine-protein kinase Chk2 (Homo sapiens) (UniProt O96017); conditions: at 0.1 µM
# Chain of Serine/threonine-protein kinase Chk2 (Homo sapiens) (O96017 whole entry): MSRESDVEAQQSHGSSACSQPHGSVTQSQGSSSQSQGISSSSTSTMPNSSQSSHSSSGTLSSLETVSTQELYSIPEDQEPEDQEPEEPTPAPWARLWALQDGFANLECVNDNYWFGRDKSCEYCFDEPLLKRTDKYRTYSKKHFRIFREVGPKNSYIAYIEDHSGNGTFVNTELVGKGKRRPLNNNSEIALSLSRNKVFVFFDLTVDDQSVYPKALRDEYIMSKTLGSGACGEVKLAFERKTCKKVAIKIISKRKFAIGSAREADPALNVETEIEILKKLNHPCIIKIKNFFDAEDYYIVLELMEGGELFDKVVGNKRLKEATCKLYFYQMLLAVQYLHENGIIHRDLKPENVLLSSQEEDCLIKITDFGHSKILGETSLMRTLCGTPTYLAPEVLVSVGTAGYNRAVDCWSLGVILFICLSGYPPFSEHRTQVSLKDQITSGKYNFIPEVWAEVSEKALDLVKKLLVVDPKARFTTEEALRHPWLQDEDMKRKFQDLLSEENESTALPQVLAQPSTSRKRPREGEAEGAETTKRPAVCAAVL
# [19] = biological target: Serine/threonine-protein kinase Chk2 (Homo sapiens) (UniProt O96017); conditions: at 1 µM
# [20] = biological target: Death-associated protein kinase 1 (Homo sapiens) (UniProt P53355); conditions: at 0.1 µM;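 further: reported figure is the mean inhibition of DAPK1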
# Chain of Death-associated protein kinase 1 (Homo sapiens) (P53355 whole entry, looked up): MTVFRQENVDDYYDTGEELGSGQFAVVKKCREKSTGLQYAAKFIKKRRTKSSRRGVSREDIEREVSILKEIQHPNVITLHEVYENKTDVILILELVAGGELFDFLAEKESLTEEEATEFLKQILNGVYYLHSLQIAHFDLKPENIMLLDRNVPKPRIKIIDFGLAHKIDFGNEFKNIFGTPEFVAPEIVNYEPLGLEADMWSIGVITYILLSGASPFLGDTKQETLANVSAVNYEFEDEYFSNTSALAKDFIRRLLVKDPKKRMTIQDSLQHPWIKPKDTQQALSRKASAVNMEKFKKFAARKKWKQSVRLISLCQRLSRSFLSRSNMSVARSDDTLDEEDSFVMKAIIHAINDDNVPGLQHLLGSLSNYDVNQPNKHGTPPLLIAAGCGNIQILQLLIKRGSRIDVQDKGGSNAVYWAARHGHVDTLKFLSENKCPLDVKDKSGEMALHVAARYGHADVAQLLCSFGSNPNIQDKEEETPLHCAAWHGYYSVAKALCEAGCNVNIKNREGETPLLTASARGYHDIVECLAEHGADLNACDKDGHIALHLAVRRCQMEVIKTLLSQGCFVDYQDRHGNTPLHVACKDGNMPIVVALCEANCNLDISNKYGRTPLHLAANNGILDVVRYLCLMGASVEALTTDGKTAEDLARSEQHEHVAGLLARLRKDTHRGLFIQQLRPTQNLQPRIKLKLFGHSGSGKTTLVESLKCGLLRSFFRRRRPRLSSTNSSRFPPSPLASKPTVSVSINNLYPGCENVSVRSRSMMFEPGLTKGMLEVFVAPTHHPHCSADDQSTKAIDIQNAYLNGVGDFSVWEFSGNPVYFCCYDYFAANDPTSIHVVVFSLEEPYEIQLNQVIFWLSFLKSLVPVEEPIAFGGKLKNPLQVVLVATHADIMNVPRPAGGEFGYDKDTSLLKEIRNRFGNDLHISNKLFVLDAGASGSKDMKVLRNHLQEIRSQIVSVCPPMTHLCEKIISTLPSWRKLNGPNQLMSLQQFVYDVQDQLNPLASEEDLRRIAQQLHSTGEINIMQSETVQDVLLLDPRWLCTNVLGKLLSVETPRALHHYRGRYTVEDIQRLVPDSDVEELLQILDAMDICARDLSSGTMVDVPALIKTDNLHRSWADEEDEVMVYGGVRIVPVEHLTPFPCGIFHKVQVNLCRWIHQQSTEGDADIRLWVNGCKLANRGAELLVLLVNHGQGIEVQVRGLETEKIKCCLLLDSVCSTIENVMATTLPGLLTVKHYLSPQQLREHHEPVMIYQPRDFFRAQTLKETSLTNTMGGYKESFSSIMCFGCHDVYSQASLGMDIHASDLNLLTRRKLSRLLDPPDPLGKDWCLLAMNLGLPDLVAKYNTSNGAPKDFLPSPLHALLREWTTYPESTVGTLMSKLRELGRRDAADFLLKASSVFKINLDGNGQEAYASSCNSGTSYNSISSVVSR
# Chain of 5'-AMP-activated protein kinase catalytic subunit alpha-2 (Homo sapiens) (P54646 whole entry, looked up): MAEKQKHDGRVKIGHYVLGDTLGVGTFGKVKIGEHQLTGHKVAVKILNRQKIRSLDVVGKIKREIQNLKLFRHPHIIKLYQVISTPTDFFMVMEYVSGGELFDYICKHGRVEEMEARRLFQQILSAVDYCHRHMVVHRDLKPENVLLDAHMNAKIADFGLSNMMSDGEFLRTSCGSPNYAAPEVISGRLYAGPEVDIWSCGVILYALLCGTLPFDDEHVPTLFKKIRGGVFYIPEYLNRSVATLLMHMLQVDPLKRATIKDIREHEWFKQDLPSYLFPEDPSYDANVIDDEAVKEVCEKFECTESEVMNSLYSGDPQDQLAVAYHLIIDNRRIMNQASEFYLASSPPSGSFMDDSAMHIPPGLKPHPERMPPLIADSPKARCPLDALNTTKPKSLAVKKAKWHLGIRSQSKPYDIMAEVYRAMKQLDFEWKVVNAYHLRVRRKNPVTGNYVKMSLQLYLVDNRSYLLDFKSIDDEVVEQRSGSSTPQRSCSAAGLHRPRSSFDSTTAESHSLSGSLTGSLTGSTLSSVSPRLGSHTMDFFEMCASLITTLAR
Compound,inhibition [1],inhibition [2],inhibition [3],inhibition [4],inhibition [5],inhibition [6],inhibition [7],inhibition [8],inhibition [9],inhibition [10],inhibition [11],inhibition [12],inhibition [13],inhibition [14],inhibition [15],inhibition [16],inhibition [17],inhibition [18],inhibition [19],inhibition [20]
Cc1ccc(Nc2ccnc(Nc3cccc(C(N)=O)c3)n2)cc1O,5.29%,7.76%,41.1%,0.1%,6.23%,2.24%,9.72%,1.34%,4.12%,3.21%,3.19%,2.94%,5.54%,-0.64%,-0.14%,1%,2.08%,2.56%,12.8%,1.62%
CCn1c(-c2nonc2N)nc2ccc(F)cc21,3.56%,1.74%,2.03%,0.43%,1.87%,1.78%,5.06%,0.45%,-0.34%,4.39%,3.68%,3.98%,3.55%,-2.59%,-2.75%,3.58%,8.57%,3.29%,4.58%,8.42%
CCCN1CCCC(c2ccc(Nc3nc(Nc4cc(F)ccc4C(N)=O)c4cc[nH]c4n3)c(OC)c2)C1 (stereo not given),10.7%,30.2%,59.7%,2.61%,1.82%,2.57%,2.9%,15.8%,61.1%,11%,44.9%,26.9%,72.8%,7.83%,36.1%,-4.38%,8.07%,48.9%,79.1%,3.54%
COc1cc2ncnc(Nc3ccc(C)c(O)c3)c2cc1OC,5.2%,7.16%,1.93%,1.23%,3.78%,3.07%,6.2%,-0.09%,0.02%,2.98%,2.74%,2.6%,3.68%,-1.73%,-3.77%,4.63%,4%,5.03%,25.5%,6.4%
NC(=O)c1sc(-n2cnc3ccccc32)cc1OCc1ccccc1Br,4.98%,7.8%,29.1%,3.67%,8.3%,3.06%,17.1%,0.13%,2.21%,1.7%,3.18%,3.32%,7.99%,0.49%,2.57%,9.58%,13.2%,7.49%,10.5%,12.3%
Nc1nccc(-c2c(-c3ccc(F)cc3)nn3cc(C(F)(F)F)ccc23)n1,0.34%,0.16%,-3%,-0.37%,0.47%,0.15%,-0.77%,-1.67%,-2.05%,0.49%,-1.99%,0.49%,-0.48%,-0.17%,-1%,-1.52%,-2.44%,0.02%,-0.27%,2.24%
